Laboratory results reported in PubChem BioAssay (NCI).
Compounds without any hit were thinned out: in the full panel of roughly 83,000, 20% have a hit.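 Values shown are percent growth following 48 h exposure of cells in 96-well plates to a single concentration of compound; below 10 was considered active.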 Values without a mark were called inactive. Activity calls are given as the source filed them.

Legend:
Assay in all cases: NCI-60 one-dose screen, 48 h (100 = growth as untreated, 0 = no growth, -100 = all killed)
Conditions in all cases: 10 µM unless noted
[1] = test system: T-47D breast
[2] = test system: BT-549 breast
[3] = test system: MDA-MB-435 melanoma
[4] = test system: SW-620 colon
[5] = test system: MCF7 breast
[6] = test system: HCT-116 colon
[7] = test system: HCC-2998 colon
[8] = test system: KM12 colon

Structure (SMILES) | growth [1] | growth [2] | growth [3] | growth [4] | growth [5] | growth [6] | growth [7] | growth [8]
C=C1CC[C@@H]2[C@](C)(COC(C)=O)[C@H](OC(C)=O)CC[C@@]2(C)[C@@H]1CC(Nc1ccc(S(=O)(=O)Nc2nccs2)cc1)C1=CCOC1=O (some centres not stated) | 34.6% | -23.5% (active) | -8.31% (active) | -72.7% (active) | -21.3% (active) | -30.4% (active) | 54.2% | -0.895% (active)
O=C(N/N=C/c1ccc(O)cc1O)c1cccc(Nc2ccnc(C(F)(F)F)c2)c1 | 28.8% | 42.3% | 41% | 35.7% | 21.2% | 12.3% | 33.7% | 34.7%
Cn1c(=O)c2c(nc(Nc3cc(=O)[nH]c(=O)[nH]3)n2Cc2ccccc2)n(C)c1=O | 18.9% | 98.2% | -73% (active) | 19.3% | 95.5% | 94.2% | 107% | 5.18% (active)
CC1(C)C(N)=Nc2cc(OCCCN3Cc4ccc(OCCc5cn(CC(=O)N6CCC(CCN7CCCC7)CC6)nn5)cc4C3)c(OCC3CC3)cc21 | 92.3% | 100% | 102% | 109% | 89.3% | 103% | 122% | 107%
Clc1ccc(CNc2ccc3nc(CCC4CCCCC4)[nH]c3c2)cc1 | 24.3% | 83.3% | 66.4% | 26.2% | 37.9% | 36.2% | -57.6% (active) | 50.7%
CCC(=C(c1ccc(OCCCN(C)C)cc1)c1ccc(OCCCN(C)C)cc1)c1ccc(Cl)cc1 | -66.8% (active) | -92.6% (active) | -95.5% (active) | -73.7% (active) | -79.2% (active) | -94% (active) | -80.8% (active) | -78.7% (active)
Cc1nc2sc(C(=O)Nc3cccc4ccccc34)c(N)c2cc1C(=O)/C=C/c1ccccc1 | 14.5% | -31.1% (active) | 1.56% (active) | -8.3% (active) | 4.27% (active) | -52.8% (active) | -85.4% (active) | -43.7% (active)
Cc1ccc(C(=O)N(CCCN)[C@@H](c2nc3cc(Cl)ccc3c(=O)n2Cc2ccccc2)C(C)C)cc1 | -41.7% (active) | 24.2% | -89.9% (active) | -77.6% (active) | -61.2% (active) | -77.9% (active) | -74.4% (active) | -45.8% (active)
COc1ccc(-c2nn3c(-c4cc(F)c(Cl)cc4Cl)nnc3s2)cc1 | 50.3% | 54.3% | 3.5% (active) | 20.8% | 18.3% | 20.9% | 42.1% | 46.8%
Cc1ccccc1SSc1ccccc1C | 101% | 83.9% | 110% | 55% | 56.1% | 55% | 128% | 96.9%
O=C(CCCOc1ccc(Br)cc1)Nc1ncc(Cc2ccc(F)cc2)s1 | 58% | 82% | -27.2% (active) | 58.2% | 23.7% | 36.6% | 73.9% | 36.2%
[2H]C([2H])([2H])Oc1cccc(/C=C/C(=O)/C=C(/C=C/c2cccc(OC([2H])([2H])[2H])c2OC([2H])([2H])[2H])OB(F)F)c1OC([2H])([2H])[2H] | 50.6% | 86.2% | 57% | 46.7% | 26.2% | 41.5% | 122% | 92.2%
Cc1c(O)c(O)cc2c3c(oc12)CC(c1ccc2c(c1)OCO2)CC3=O (configuration not stated) | 67.4% | 74.6% | 105% | 81.7% | 73.6% | 90.2% | 101% | 90.9%
COc1cc(/C=N/NC(=O)CCN2c3ccccc3Sc3ccccc32)cc(OC)c1OC | 41.5% | 88.6% | 87.4% | 90.8% | 97.3% | 80.1% | 113% | 81.4%
